These results are taken from PubChem BioAssay (NCI).

This is part of a sample that, as a whole, favours compounds with a hit. Of some 83,000 tested, about 20% had one in any assay.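 Treatment: one concentration, 48 hours, 96-well format. Scoring: percent growth, with anything below 10 considered active.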 A number with no mark means an inactive call. Activity calls are given as the source filed them.

This assay has as its system COLO 205 colon. Briefly: NCI-60 one-dose screen, 48 h (100 = growth as untreated, 0 = no growth, -100 = all killed). To be noted: 10 µM unless noted. How it is done:
Cells are grown in 96 well plates and exposed to the test compound for 48 hours. Compounds are tested at a single concentration, which is 10^-5 M for most compounds. The reported endpoint is percent growth (GI% or GIPRCNT), where numbers from 0 - 100% represent growth inhibition, and numbers from -100% - 0 represent cell death. For example, a value of 40 represents 60% growth inhibition. A value of 0 means no net growth occurred over the course of the experiment. A value of -40 indicates 40% of cells at the beginning of the experiment died by the end of the experiment. A value of -100 means all cells are dead at the end of the experiment.
NCI-60 Human Tumor Cell Lines Screen was performed using the standard one-dose NCI protocol, which is described in more detail at https://dtp.cancer.gov/discovery_development/nci-60/default.htm.
Compounds with GIPRCNT values below 10 were considered active. Activity score was based on GIPRCNT using the following formula: […]
Score is 0 for GIPRCNT values of 100 or above, 50 for GIPRCNT values of 0, and 100 for GIPRCNT values of -100.
Take `O=C(O)c1c(Cl)n(Cc2ccc(O)cc2)c2ccc(O)cc12`: the growth was 110%.

`CCCCCCCC[n+]1ccc2ccccc2c1`: the growth was 59%.

For `O=[N+]([O-])/C=C\c1ccc(Cl)c(Cl)c1`, the growth was 41.1%. For `CC(=O)OCC1O[C@@H]([S-])C(OC(C)=O)[C@H](OC(C)=O)[C@@H]1OC(C)=O.[Au+].c1ccc(CN2[CH-]N(Cc3ccccc3)C(c3ccccc3)=C2c2ccccc2)cc1` the value was 13.8%; for `O=C(CC1(O)C(=O)N(Cc2ccccc2)c2ccccc21)c1ccc(C(=O)NCC2CCC3(CC2)OOC2(CCCCC2)OO3)cc1` (stereo not given), -52.9% (active). Regarding `COC(=O)CCc1c[nH]c2ccc(N(CCCl)CCCl)cc12`, the growth is 68.8%. `COC(=O)[C@@H](C)C[C@H](Cc1ccccc1)NC(=O)c1csc([C@@H](C[C@H](C(C)C)N(C)C(=O)[C@@H](NC(=O)[C@H]2CCCCN2C)C2CC2)OC(C)=O)n1`: the growth was -69.9% (active). Consider `COC(=O)[C@@H](C)C[C@H](Cc1ccccc1)NC(=O)c1nc([C@@H](C[C@H](C(C)C)N(C)C(=O)[C@@H](NC(=O)[C@H]2CC(=O)CCN2C)C(C)C)OC(C)=O)sc1C(C)C`, for which the growth was -39.9% (active).

Regarding `CC(=O)OC1CCC2(C)C(CCC3C2CC(=O)C2(C)C3CC(Sc3ccc(N(CCCl)CCCl)cc3)C2C(C)=O)C1` (stereo not given), the growth is 9.14% (active). As for `[Cl][Hg][c]1cc(Br)cc(Br)c1`, the figure is 91%. For the compound `CC(=O)O[C@H](C[C@H](C(C)C)N(C)C(=O)[C@@H](NC(=O)[C@H]1CCCCN1C)C(C)C)c1cccc(C(=O)N[C@@H](Cc2ccccc2)C[C@H](C)C(=O)O)n1`, the growth is -64% (active). Regarding `COC(=O)[C@@H](C)C[C@H](Cc1ccc(F)cc1)NC(=O)c1csc([C@@H](C[C@H](C(C)C)N(C)C(=O)[C@@H](NC(=O)[C@H]2CCCCN2C)C(C)C)OC(C)=O)n1`, the growth is -68.8% (active). As for `COc1ccc(/C=C\c2cc(OC)c(OC)c(OC)c2)cc1NC(=O)/C=C/c1cc(OC)c(OC)c(OC)c1`, the growth is 42.1%. As for `O=C(N/N=C/c1ccc(N(CCCl)CCCl)cc1)c1cccc2ccccc12`, the growth is 86.3%.

On to `CNC(=O)Oc1ccc2c(c1)OCO2`, for which the growth is 103%. `CCCCCCCOC(C(=O)OCCN(CC)CC)(c1ccccc1)c1ccccc1`: the growth was 95.3%.

For the compound `CN(C)CCCOc1ccc2c(c1)c(C(=O)C(=O)NCCO)cn2Cc1ccccc1`, the growth was 107%. As for `O=[N+]([O-])c1cc([N+](=O)[O-])c(Nn2c3ccccc3c3ccccc32)c([N+](=O)[O-])c1`, the figure is -65.2% (active); as for `CC(=O)[O][Hg][c]1c(N)c(C)cc(C)c1F`, -16.6% (active); as for `CC1CCCC(C[N+](C)(C)C)C1=O` (stereo not given), 118%.

Consider `COC(=O)[C@@H](C)C[C@H](Cc1ccccc1)NC(=O)c1csc([C@@H](C[C@H](C(C)C)N(C)C(=O)[C@@H](NC(=O)[C@H]2CCCCN2C)C(C(F)(F)F)C(F)(F)F)OC(C)=O)n1`, for which the growth was -50.6% (active). Consider `CCOC(=O)[C@@H](C)C[C@H](Cc1ccccc1)NC(=O)c1csc([C@@H](C[C@H](C(C)C)N(C)C(=O)[C@@H](NC(=O)[C@H]2CCCCN2C)C(C)(C)C)OC(C)=O)n1`, for which the growth was -75.6% (active).

On to `Nc1ccc2c(c1)oc1ccccc12`, for which the growth was 123%. Take `Nc1ccc2c(c1)Cc1cc(Br)ccc1-2`: the growth is 117%. Turning to `N#C[S-].[Au+].c1ccc(CN2[CH-]N(Cc3ccccc3)C(c3ccccc3)=C2c2ccccc2)cc1`, the growth was -76.9% (active).

In the case of `COC1OC(CO)C(O)C(O)[CH]1[Hg][O]C(C)=O` (stereo not given), the growth was 98%. For `CC(=O)O[C@H](C[C@H](C(C)C)N(C)C(=O)[C@@H](NC(=O)[C@H]1CCCCN1C)C(C)C)c1nc(C(=O)NC2CCC(C(=O)O)CC2)cs1` (stereo not given in full) the value was 32.6%; for `Clc1cccc(NCOOC2(OOCNc3cccc(Cl)c3)CCCCCC2)c1`, 113%; for `Cc1ccccc1NC(=NCCCN1CC1)Nc1ccccc1C`, 102%. Turning to `O=C(CN1CCN(C(=O)c2ccco2)CC1)Nc1ccc(Cl)cc1C(=O)c1ccccc1Cl`, the growth was 95.9%.

Take `COc1cc(/C=C/[N+](=O)[O-])cc(OC)c1`: the growth was -49.4% (active). On to `O=C1N[C@@H]2[C@@H](O)[C@@H](O)[C@H](O)C[C@H]2c2cc3c(c(O)c21)OCO3`, for which the growth was -38.2% (active).

As to `CN1CCCCC1C(C)(O)c1ccccc1` (stereo not given), the growth is 114%. As for `CCOC(=O)[C@@H](C)C[C@H](Cc1ccccc1)NC(=O)c1csc([C@@H](C[C@H](C(C)C)N(C)C(=O)[C@H](CCC(C)C)NC(=O)[C@H]2CCCCN2C)OC(C)=O)n1`, the growth is -75.2% (active). As to `Clc1ccc(COC(Cn2ccnc2)c2ccc(Cl)cc2Cl)cc1` (stereo not given), the growth was 68.8%. With `COc1ccc(/C(C)=C(\c2ccc(OCCN3CCOCC3)cc2)c2ccc(OC(=O)Cc3ccccc3)cc2)cc1`, the growth was 109%.

Consider `O=C(Nc1ccc(O)cc1)C(Cl)(Cl)Cl`, for which the growth is 102%. Regarding `COC(=O)[C@]12CCC(C)(C)C[C@H]1[C@H]1C(=O)C[C@@H]3[C@@]4(C)C[C@@]5(CC(C)(C)[C@@H]4CC[C@@]3(C)[C@]1(C)CC2)OO[C@@](C)(C(F)(F)F)O5`, the growth is 134%.

With `Cc1cc(C)c(CBr)c(C)c1`, the growth is 107%. With `Clc1cccc(Cl)c1Cl`, the growth is 122%.
